Results on 40 compounds are retold here after the supplement of paper PMC7156485.

Values without a mark were called inactive.
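Also: TDF is a line of transformed human dermal fibroblasts of mesenchymal origin.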

The subject of the test is TDF. As to the kind of experiment: H1.0 immunofluorescence intensity relative to DMSO (% of DMSO); higher = stronger H1.0 induction, active = 120 or more. To be noted: concentration: 10 µM; 24 h. The method in brief:
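H1.0 nuclear intensity or cell number is stated as percent of the plate control, based on the median of replicates, and HCC1569 values were smoothed for positional effects. These came from HCC1569 and TDF cells treated with compounds at 10 µM for 24 h at 37 °C in triplicate, then fixed in 3.7% formaldehyde and stained with a rabbit anti-H1.0 antibody, an AlexaFluor 647 secondary and DAPI.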
Turning to `CC(C)NCC(O)COc1ccc(CC(N)=O)cc1` (stereo not drawn) [S(-)-Atenolol], the H1.0 immunofluorescence intensity was 92.2. With `Cc1ccc(-c2nn(C(C)(C)C)c3ncnc(N)c23)cc1`, the H1.0 immunofluorescence intensity is 94.8. The figure for `O=c1[nH]c2cc([N+](=O)[O-])c([N+](=O)[O-])cc2[nH]c1=O` is 91.9; for `OCC1OC(n2cnc3c(NC4CCCCC4)ncnc32)C(O)C1O` (stereo not given) [N6-Cyclohexyladenosine] it is 97.9; for `CN(C)CCC(CSc1ccccc1)Nc1ccc(S(=O)(=O)NC(=O)c2ccc(N3CCN(Cc4ccccc4-c4ccc(Cl)cc4)CC3)cc2)cc1[N+](=O)[O-]` (stereo not given) it is 110. Take `CCC1C(=O)OCC1Cc1cncn1C.Cl` (single isomer, unassigned; (+)) [(+)-Pilocarpine hydrochloride]: the H1.0 immunofluorescence intensity was 102. The figure for `CCCCC1(C2CCCC2)Cc2cc(OCC(=O)O)c(Cl)c(Cl)c2C1=O` (stereo not drawn) [R(+)-Butylindazone] is 86.7; for `CSc1nc2ccc3nc(NC(=O)C(c4ccccc4)c4ccccc4)sc3c2s1` it is 99.4; for `COc1ccc2c(c1OC)C(=O)OC2C1c2c(cc3c(c2OC)OCO3)CCN1C` (racemic) it is 105.

Turning to `Brc1c(NC2=NCCN2)ccc2nccnc12`, the H1.0 immunofluorescence intensity was 90.2. Regarding `CCCCCC(O)C=CC1C(O)CC(O)C1CC=CCCCC(=O)O` (racemic), the H1.0 immunofluorescence intensity is 88.4.

With `COc1cc(C(O)C(=O)O)ccc1O` (stereo not given) [hydroxy(4-hydroxy-3-methoxyphenyl)acetic acid], the H1.0 immunofluorescence intensity was 94.8.

As for `CC(C)CNCc1ccc(-c2ccccc2S(=O)(=O)N2CCCC2)cc1.Cl`, the H1.0 immunofluorescence intensity is 88.9. With `CC(N=C(NC#N)Nc1ccncc1)C(C)(C)C` (stereo not given) [Pinacidil], the H1.0 immunofluorescence intensity was 89.4.

Regarding `COc1cc(-c2oc3cc(O)cc(O)c3c(=O)c2OC2OC(CO)C(O)C(O)C2O)cc(OC)c1O` (stereo not given) [Syringetine-3-glucoside], the H1.0 immunofluorescence intensity was 101. With `C=C1CCC(O)CC1=CC=C1CCCC2(C)C1CCC2C(C)CCCC(C)(C)O` (stereo not given) [Calcifediol], the H1.0 immunofluorescence intensity was 99.9. Consider `CC1(C)SC2C(NC(=O)C(N)c3ccccc3)C(=O)N2C1C(=O)O` (stereo not given) [Ampicillin], for which the H1.0 immunofluorescence intensity was 90. The figure for `CNCCCC1c2ccccc2C=Cc2ccccc21.Cl` [Protriptyline hydrochloride] is 109; for `S=C([S-])OC1CC2CC1C1CCCC21.[K+]` [D-609 potassium] it is 95.2; for `CN(C)c1ccccc1CN1CCCN(Cc2ccccc2N(C)C)C1c1ccncc1` it is 109. In the case of `O=C(NC(NC(=S)Nc1ccc(F)c([N+](=O)[O-])c1)C(Cl)(Cl)Cl)C(c1ccccc1)c1ccccc1` (stereo not given), the H1.0 immunofluorescence intensity is 108.

Take `CC(C)NCC(O)COc1cccc2ccccc12` (stereo not drawn) [Propranolol S(-)]: the H1.0 immunofluorescence intensity is 102. Take `CS(=O)(=O)Nc1ccc([N+](=O)[O-])cc1Oc1ccccc1` [Nimesulide]: the H1.0 immunofluorescence intensity was 94.4. With `CC(C)c1ccc2oc3nc(N)c(C(=O)O)cc3c(=O)c2c1`, the H1.0 immunofluorescence intensity was 97.3. For the compound `C#CCN[C@H]1CCc2ccccc21` [N-[(1S)-2,3-dihydro-1H-inden-1-yl]-N-(2-propynyl)amine], the H1.0 immunofluorescence intensity is 92.2.

Turning to `CC(O)(P(=O)([O-])O)P(=O)([O-])O` [Etidronate], the H1.0 immunofluorescence intensity is 102.

Take `CCOC(=O)C1=CC(OC(CC)CC)C(NC(C)=O)C(N)C1` (stereo not given) [Oseltamivir]: the H1.0 immunofluorescence intensity is 94. With `CCCCCCCCCCCCCCCC(=O)C(F)(F)F`, the H1.0 immunofluorescence intensity is 93.3.

Turning to `CCCn1cnc2c1c(=O)n(CCCCC(C)=O)c(=O)n2C` [Propentofylline], the H1.0 immunofluorescence intensity was 90.3. The figure for `O=C(NCCO)c1cccc(-c2cc(Nc3ccc(OC(F)(F)F)cc3)ncn2)c1` is 110. As to `Cl.Oc1ccc(Nc2nc(-c3ccc(Cl)cc3)cs2)cc1` [Sphingosine Kinase Inhibitor], the H1.0 immunofluorescence intensity was 110.

Consider `CCCCCCCCCCCCCC=CC(O)C(CO)NC(=O)CCCCC` (stereo not given) [C6 Ceramide], for which the H1.0 immunofluorescence intensity was 151 (active).

As to `C[C@@H](O)[C@H]1C(=O)N2C(C(=O)O)=C(SCCN=CN)C[C@H]12.O`, the H1.0 immunofluorescence intensity is 99.9. In the case of `CCCCc1c(-c2ccc(OC)cc2)[nH]c2nccnc12` [Aloisine, RP106], the H1.0 immunofluorescence intensity is 93.2. Consider `N#Cc1c(NC(=O)c2cccc3ccccc23)sc2c1CCCC2` [JNK Inhibitor IX], for which the H1.0 immunofluorescence intensity is 163 (active). As to `CCc1cccc(N(C)C(N)=Nc2cccc3ccccc23)c1.Cl`, the H1.0 immunofluorescence intensity is 115.

As for `CC(=O)O.CSC(N)=NCCCC(N)C(=O)O` [S-Methyl-L-thiocitrulline acetate], the H1.0 immunofluorescence intensity was 92. For the compound `Cl.NCCS` [Cysteamine hydrochloride], the H1.0 immunofluorescence intensity was 91.2.

For the compound `Cn1cnc2c(NCc3ccccc3)nc(NCCO)nc21`, the H1.0 immunofluorescence intensity is 103. The figure for `CCCCCC=CCC=CC=CC=CC(O)C(O)CCCC(=O)O` (stereo not given) is 99.2.
